Data on five molecules can be found in ChEMBL document CHEMBL3988442, “University of Dundee, Small-Polar-MMV Screening Library” (2021).

Parameters in all cases: scale not given: direction of the effect not stated beside the values
In assay [1] the target is Protein translocase subunit SecA (Escherichia coli (strain K12)) (UniProt P10408). Description: Assay to Identify E. coli SecA ATPase Inhibitors. It is filed as functional. As to conditions: 30 µM.
Assay [2] deals with T1, Ubiquitin-activating enzyme e1, putative (Leishmania donovani (strain BPK282A1)) (UniProt E9BSI1).
T1 sequence (whole entry): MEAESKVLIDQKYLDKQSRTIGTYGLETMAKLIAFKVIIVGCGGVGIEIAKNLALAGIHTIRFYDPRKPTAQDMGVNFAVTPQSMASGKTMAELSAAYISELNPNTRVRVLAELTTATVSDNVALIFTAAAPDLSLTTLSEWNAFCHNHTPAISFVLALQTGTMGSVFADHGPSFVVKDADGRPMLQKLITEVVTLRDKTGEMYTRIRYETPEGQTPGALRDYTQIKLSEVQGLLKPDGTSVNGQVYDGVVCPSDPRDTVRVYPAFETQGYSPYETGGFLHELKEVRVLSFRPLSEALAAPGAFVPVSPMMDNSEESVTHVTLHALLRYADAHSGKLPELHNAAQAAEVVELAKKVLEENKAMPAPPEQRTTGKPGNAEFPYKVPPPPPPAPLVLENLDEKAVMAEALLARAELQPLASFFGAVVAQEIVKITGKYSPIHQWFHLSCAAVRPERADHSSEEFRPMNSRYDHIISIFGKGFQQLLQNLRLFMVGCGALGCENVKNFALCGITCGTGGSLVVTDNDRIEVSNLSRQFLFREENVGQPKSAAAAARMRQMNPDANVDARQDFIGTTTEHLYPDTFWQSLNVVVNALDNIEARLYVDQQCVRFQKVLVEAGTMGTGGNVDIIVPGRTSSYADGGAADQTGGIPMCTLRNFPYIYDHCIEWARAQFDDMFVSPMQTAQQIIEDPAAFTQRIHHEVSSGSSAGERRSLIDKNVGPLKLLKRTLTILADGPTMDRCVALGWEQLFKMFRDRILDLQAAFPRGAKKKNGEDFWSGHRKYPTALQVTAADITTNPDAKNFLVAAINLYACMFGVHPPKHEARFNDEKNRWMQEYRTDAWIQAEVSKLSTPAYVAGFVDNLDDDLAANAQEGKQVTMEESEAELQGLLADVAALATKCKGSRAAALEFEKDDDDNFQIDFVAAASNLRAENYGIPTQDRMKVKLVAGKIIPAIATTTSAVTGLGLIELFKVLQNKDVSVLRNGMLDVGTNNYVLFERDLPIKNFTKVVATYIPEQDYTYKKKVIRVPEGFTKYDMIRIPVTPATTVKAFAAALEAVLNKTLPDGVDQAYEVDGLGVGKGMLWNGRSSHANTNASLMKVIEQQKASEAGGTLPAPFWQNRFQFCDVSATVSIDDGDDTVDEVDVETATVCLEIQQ
Description: Leishmania donovani Ubiquitin Activating Enzyme (LdE1). The format is functional. As to conditions: 30 µM.

The target of assay [3] is AMP-activated protein kinase, AMPK (Homo sapiens) (UniProt P54646+O43741+P54619+Q9UGJ0+Q9Y478+Q13131+Q9UGI9). In words: AMP-dependent Kinase enzyme assay. An in vitro enzyme assay that detects ADP turnover that is directly proportional to AMPK activity. This uses naive AMPK that is activated during the assay with MK-8722. It is filed as functional. As to conditions: 30 µM.

Assay [4] concerns the target Sialic acid-binding Ig-like lectin 9 (Homo sapiens) (UniProt Q9Y336). Description: Hs-Siglec9 ALPHAscreen SOP 20170721. The settings on record: 10 µM. In general terms: Bead proximity is the source of the signal in Alpha formats.
In assay [5] the test system is Trypanosoma cruzi. In words: Trypanosoma cruzi phosphomannomutase and mannose-1-phosphate guanylyltransferase assay. As to conditions: 10 µM. The format is functional.
For assay [6], the target named is T2, Arginase-2, mitochondrial (Homo sapiens) (UniProt P78540).
T2 sequence (whole entry): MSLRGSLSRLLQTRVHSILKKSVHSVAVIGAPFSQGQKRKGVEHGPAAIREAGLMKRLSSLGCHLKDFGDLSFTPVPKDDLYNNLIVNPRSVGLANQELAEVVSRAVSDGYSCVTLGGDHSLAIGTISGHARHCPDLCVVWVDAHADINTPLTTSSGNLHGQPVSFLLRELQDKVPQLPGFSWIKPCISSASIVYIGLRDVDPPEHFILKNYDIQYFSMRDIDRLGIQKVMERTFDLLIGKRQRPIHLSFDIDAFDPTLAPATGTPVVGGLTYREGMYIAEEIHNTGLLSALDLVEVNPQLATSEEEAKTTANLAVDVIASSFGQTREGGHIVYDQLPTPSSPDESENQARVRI
Description: in vitro enzyme assay to detect the production of urea directly proportional to the activity of Arginase II. Also: in the data most compounds retested in dose-response had high values. It is filed as functional. The settings on record: 33.3 µM.

The target in assay [7] is T3, Proteasome subunit beta (Trypanosoma cruzi) (UniProt O96673).
T3 sequence (whole entry): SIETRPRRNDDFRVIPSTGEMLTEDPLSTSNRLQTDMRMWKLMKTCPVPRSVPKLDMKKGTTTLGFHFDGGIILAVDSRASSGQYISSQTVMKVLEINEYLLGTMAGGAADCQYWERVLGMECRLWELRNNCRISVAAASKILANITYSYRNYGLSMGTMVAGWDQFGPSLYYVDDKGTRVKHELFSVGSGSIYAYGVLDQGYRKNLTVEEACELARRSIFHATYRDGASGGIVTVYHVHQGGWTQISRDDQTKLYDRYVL
In words: Trypanosoma cruzi proteasome chymotrypsin-like activity (TcProtChymo) assay. Also: in the data most compounds retested in dose-response had high values. The settings on record: 9.37 µM. It is filed as functional.

Assay [8] deals with N/A. Description: Trypanosoma cruzi proteasome luciferase counter-screen. It is filed as functional. As to conditions: 9.37 µM. On the technique in general: The purpose of a counterscreen is to sort out artefacts and off-target activity.
The species entered for assay [9] is Homo sapiens. In words: To identify inhibition of the IFN signalling (Jak-Stat) pathway via expression of an eGFP reporter gene under the control of an IFN-stimulated response element (ISRE) containing MxA promoter. The format is functional. As to conditions: 30 µM. A general note: Reporter assays use an easily measured gene product as a stand-in for the process of interest.

In assay [10] the target is T4, Tyrosyl-tRNA synthetase, putative (Trypanosoma cruzi (strain CL Brener)) (UniProt Q4DSP6).
T4 sequence (whole entry): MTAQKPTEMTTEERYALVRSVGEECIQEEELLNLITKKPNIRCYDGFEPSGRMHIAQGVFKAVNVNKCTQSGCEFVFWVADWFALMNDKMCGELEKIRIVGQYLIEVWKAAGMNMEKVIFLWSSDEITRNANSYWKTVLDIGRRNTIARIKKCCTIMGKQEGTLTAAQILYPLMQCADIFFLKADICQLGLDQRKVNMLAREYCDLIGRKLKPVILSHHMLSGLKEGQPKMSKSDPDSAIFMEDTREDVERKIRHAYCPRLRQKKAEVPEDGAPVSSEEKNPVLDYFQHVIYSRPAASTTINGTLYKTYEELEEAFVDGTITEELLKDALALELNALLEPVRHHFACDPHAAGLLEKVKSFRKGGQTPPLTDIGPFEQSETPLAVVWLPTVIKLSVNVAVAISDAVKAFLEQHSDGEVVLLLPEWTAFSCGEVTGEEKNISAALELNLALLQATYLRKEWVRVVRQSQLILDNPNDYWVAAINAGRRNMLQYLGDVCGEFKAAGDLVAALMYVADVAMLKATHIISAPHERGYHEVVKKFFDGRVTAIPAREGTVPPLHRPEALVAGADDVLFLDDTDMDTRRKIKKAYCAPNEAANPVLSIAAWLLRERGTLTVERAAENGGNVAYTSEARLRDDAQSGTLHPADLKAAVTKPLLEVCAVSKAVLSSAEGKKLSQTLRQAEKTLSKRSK
In words: Trypanosoma cruzi tyrosyl tRNA synthetase (TcYRS) _High Tyrosine SOP. Also: in the data most compounds retested in dose-response had high values. The format is functional. As to conditions: 30 µM.

In assay [11] the target is T4, Tyrosyl-tRNA synthetase, putative (Trypanosoma cruzi (strain CL Brener)). Description: Trypanosoma cruzi tyrosyl tRNA synthetase (TcYRS) SOP. It is filed as functional. As to conditions: 30 µM.
Assay [12] deals with Chromo domain-containing protein 1 (Saccharomyces cerevisiae (strain ATCC 204508 / S288c) (Baker's yeast)) (UniProt P32657). Description: ScCHD-1 Enzyme Inhibition Assay. Also: in the data most compounds retested in dose-response had high values. The format is functional. The settings on record: 30 µM.

Several values for one entry are separate records, joined by “and”; a condition that tells them apart may be missing. Equal values may be shown once. For part of these data: Potency and affinity values are given separately.

Protein translocase subunit SecA (Escherichia coli (strain K12)), sequence (P10408 whole entry): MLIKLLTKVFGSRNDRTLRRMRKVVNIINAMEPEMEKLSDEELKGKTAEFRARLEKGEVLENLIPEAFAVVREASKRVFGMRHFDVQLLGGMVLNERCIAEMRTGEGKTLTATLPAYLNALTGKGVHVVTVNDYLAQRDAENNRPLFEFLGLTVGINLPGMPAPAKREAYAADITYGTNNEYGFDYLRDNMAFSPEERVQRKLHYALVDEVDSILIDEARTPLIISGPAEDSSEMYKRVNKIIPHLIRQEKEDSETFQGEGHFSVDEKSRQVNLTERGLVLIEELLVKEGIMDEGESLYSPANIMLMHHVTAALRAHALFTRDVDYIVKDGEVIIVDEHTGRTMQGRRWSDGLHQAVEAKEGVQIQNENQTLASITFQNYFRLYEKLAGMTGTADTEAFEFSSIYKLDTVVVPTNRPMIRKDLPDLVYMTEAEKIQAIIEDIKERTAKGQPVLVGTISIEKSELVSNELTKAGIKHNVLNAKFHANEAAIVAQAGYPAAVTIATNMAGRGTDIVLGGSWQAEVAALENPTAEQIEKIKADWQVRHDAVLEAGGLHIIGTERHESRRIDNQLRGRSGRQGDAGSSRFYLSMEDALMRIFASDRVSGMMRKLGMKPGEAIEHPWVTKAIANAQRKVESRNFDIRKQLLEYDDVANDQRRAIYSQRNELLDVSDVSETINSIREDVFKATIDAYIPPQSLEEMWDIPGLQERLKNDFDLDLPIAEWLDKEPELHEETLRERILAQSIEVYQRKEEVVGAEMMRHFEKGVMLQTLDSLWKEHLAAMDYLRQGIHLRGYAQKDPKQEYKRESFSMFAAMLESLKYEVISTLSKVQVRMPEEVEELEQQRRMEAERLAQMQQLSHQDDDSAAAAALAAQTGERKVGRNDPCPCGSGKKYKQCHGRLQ
Sialic acid-binding Ig-like lectin 9 (Homo sapiens), sequence (Q9Y336 whole entry): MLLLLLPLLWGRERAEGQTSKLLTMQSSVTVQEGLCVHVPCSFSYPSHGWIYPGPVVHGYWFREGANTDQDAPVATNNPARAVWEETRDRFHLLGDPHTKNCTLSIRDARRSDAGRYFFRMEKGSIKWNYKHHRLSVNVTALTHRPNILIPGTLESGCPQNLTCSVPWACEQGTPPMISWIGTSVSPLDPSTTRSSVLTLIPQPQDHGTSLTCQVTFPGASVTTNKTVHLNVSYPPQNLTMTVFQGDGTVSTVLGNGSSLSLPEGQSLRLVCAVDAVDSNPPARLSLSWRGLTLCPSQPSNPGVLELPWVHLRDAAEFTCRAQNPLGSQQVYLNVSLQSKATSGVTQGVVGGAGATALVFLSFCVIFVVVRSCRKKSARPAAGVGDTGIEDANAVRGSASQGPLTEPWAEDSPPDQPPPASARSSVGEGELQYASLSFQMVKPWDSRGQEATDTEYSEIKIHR
Chromo domain-containing protein 1 (Saccharomyces cerevisiae (strain ATCC 204508 / S288c) (Baker's yeast)), sequence (P32657 whole entry, the tested form may be a part): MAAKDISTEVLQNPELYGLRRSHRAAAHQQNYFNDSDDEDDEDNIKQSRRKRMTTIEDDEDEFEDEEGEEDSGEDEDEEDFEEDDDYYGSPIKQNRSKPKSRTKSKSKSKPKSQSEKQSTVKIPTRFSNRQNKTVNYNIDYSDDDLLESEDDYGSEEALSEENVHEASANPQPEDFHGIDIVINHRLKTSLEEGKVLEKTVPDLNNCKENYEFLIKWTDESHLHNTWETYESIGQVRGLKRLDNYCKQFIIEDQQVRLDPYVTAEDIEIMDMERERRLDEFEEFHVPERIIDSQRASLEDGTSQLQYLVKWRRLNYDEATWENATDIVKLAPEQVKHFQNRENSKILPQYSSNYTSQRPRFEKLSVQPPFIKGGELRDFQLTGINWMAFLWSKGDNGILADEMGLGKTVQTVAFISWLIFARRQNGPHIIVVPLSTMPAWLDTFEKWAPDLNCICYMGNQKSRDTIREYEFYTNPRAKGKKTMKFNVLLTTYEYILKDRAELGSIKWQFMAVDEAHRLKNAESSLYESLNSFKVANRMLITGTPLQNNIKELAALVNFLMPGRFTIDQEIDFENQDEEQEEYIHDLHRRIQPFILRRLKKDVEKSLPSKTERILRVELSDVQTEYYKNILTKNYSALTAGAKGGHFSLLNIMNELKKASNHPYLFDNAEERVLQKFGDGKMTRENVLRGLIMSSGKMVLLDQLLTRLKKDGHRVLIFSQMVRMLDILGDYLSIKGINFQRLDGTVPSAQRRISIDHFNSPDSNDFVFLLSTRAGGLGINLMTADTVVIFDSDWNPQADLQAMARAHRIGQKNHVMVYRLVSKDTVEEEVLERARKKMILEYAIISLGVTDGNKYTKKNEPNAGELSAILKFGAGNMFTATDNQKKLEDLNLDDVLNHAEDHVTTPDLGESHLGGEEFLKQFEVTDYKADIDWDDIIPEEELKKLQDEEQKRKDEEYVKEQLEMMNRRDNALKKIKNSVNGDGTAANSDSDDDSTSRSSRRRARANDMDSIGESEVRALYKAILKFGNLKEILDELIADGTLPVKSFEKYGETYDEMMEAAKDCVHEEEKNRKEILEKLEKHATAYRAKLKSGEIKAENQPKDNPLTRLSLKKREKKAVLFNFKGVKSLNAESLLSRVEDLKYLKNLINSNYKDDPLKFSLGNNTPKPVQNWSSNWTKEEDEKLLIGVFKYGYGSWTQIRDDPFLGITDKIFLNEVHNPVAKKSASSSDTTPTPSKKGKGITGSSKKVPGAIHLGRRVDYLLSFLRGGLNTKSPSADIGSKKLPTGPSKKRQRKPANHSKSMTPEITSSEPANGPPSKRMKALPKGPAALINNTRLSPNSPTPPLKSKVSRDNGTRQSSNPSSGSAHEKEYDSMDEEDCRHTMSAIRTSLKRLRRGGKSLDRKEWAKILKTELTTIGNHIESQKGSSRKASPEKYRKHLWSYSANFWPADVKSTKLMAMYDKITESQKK

As for `Cc1cc(C2CCCN(C(=O)c3c(C)noc3C)C2)n[nH]1` (stereo not given), the Percent Effect in assay [1] was -3.57%; in assay [2], 2.63%; in assay [3], 9.83%; in assay [4], 9.23%; in assay [5], 0.292%; in assay [6], -20.1%. Also, the Percent Effect is 16.6% and 37.9% and 18.8% in [7]; 18% and 16.2% in assay [8]; -5.01% in assay [9]; 7.45% in assay [10]; 7.79% in assay [11]; -1.42% in [12].

For the molecule `CCc1nc(CN2CCCN(C(=O)CCc3ccco3)CC2)cs1`, the Percent Effect is -4.67% in [1]; 8.86% in [2]; -0.445% in [3]; -5.08% in assay [4]; 5.64% in assay [5]; -4.95% in [6]. The Percent Effect was 56.6% and 53% and 44.8% in assay [7]; 0.501% and 5.84% in assay [8]; 3.92% in [9]; 7.29% in [10]; 15.2% in [11]; -32.7% in assay [12].

As for `CN(C(=O)Cc1ccc(NC(=O)NC2CCC2)cc1)c1ccccc1`, the Percent Effect in assay [1] was -9.26%; in [2], 5.26%; in [3] it was -0.53%; in assay [4], 9.14%; in assay [5] it was 4.58%; in [6], 0%. In addition, the Percent Effect in [7] was 41.9% and 43.6% and 48.1%; in [8], 15.8% and 14.9%; in assay [9] it was 9.37%; in assay [10], 4.25%; in assay [11] it was 15.6%; in [12], -19%.

With `O=C(Nc1ccc(F)c(Br)c1)N1CCCC1`, the Percent Effect is -2.64% in assay [1]; -2.7% in assay [2]; 4.93% in assay [3]; -0.317% in [4]; -4.49% in assay [5]; 2.92% in [6]. In addition, the Percent Effect in [7] was 53.1% and 53% and 53.3%; in [8] it was 8.61% and 7.62%; in assay [9] it was 18.2%; in assay [10] it was -34.6%; in assay [11], 3.66%; in [12] it was -3.18%.

Take `Cc1ccc(C)c(C(NC(=O)C2CC2)c2cccnc2)c1` (stereo not given): the Percent Effect in [1] was 0.279%; in assay [2] it was 18.2%; in assay [3], -0.34%; in [4], -7.55%; in assay [5], 4.24%; in assay [6], -1.94%. Besides, the Percent Effect in assay [7] was 32.4% and 20.1% and 20.4%; in assay [8] it was 21.2% and 15.5%; in assay [9], 6.26%; in assay [10], 4.23%; in [11], 8.97%; in [12], -10.3%.
